Assay results: ChEMBL document CHEMBL3988442, “University of Dundee, Small-Polar-MMV Screening Library” (2021)
For part of these data: Measured potencies and affinities stand elsewhere.

Tests used:
Design in all cases: scale not given: direction of the effect not stated beside the values
[1] = target: Protein translocase subunit SecA (Escherichia coli (strain K12)) (UniProt P10408); test: Assay to Identify E. coli SecA ATPase Inhibitors; format: functional; conditions: 30 µM
[2] = target: T1, Ubiquitin-activating enzyme e1, putative (Leishmania donovani (strain BPK282A1)) (UniProt E9BSI1); test: Leishmania donovani Ubiquitin Activating Enzyme (LdE1); format: functional; conditions: 30 µM
T1 sequence (whole entry): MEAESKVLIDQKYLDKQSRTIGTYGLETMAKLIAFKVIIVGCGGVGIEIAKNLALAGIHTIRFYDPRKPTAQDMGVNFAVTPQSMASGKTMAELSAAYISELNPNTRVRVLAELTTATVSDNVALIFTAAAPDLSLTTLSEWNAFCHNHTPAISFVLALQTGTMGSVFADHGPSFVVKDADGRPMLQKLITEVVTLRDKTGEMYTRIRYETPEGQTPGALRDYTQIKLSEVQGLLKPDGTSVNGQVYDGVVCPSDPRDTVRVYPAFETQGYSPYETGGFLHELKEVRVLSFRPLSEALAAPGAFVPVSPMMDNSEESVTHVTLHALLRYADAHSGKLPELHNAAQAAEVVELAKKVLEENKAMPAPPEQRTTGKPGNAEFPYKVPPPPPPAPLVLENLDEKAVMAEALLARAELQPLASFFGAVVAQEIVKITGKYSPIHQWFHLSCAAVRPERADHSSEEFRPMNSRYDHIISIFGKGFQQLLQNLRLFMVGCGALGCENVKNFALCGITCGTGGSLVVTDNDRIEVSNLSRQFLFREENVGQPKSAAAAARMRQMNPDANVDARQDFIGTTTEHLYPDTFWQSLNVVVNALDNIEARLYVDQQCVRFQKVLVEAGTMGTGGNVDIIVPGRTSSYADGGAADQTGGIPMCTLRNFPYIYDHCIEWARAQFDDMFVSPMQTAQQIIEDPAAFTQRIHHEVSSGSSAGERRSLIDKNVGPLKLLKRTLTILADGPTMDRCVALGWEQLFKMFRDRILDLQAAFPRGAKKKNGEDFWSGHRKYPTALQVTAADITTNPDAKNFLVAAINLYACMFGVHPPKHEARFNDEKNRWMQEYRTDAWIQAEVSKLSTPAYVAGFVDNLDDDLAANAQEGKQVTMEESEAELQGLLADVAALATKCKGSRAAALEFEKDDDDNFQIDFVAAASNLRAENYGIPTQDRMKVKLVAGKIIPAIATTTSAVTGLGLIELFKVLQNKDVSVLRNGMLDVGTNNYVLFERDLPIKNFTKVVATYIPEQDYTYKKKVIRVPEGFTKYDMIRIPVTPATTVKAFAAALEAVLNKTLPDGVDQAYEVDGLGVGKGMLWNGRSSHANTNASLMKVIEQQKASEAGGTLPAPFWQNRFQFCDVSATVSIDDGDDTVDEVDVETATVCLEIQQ

[3] = target: Sialic acid-binding Ig-like lectin 9 (Homo sapiens) (UniProt Q9Y336); test: Hs-Siglec9 ALPHAscreen SOP 20170721; conditions: 10 µM
Trypanosoma cruzi = test: Trypanosoma cruzi phosphomannomutase and mannose-1-phosphate guanylyltransferase assay; format: functional; conditions: 10 µM
[4] = target: T2, Arginase-2, mitochondrial (Homo sapiens) (UniProt P78540); test: in vitro enzyme assay to detect the production of urea directly proportional to the activity of Arginase II; format: functional; conditions: 33.3 µM; note: in the data most compounds retested in dose-response had high values
T2 sequence (whole entry): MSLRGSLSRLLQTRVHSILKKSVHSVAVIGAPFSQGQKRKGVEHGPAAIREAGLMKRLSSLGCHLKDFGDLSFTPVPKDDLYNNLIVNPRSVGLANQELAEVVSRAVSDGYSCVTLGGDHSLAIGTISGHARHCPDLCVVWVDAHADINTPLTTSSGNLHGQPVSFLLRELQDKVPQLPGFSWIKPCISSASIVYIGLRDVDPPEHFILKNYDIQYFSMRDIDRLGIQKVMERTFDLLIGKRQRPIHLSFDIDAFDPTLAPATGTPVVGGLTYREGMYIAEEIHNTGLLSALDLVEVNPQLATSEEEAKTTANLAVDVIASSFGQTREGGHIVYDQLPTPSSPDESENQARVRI

[5] = target: T3, Proteasome subunit beta (Trypanosoma cruzi) (UniProt O96673); test: Trypanosoma cruzi proteasome chymotrypsin-like activity (TcProtChymo) assay.; note: in the data most compounds retested in dose-response had high values; format: functional; conditions: 9.37 µM
T3 sequence (whole entry): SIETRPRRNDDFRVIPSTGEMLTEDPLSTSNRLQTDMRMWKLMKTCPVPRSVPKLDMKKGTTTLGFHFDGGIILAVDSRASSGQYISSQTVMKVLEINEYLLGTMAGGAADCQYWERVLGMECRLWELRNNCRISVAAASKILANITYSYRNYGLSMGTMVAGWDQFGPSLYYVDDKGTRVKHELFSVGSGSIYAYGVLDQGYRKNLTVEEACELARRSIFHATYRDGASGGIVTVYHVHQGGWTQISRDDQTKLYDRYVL

Homo sapiens = species: Homo sapiens; test: To identify inhibition of the IFN signalling (Jak-Stat) pathway via expression of an eGFP reporter gene under the control of an IFN-stimulated response element (ISRE) containing MxA promoter.; format: functional; conditions: 30 µM
[6] = target: T4, Tyrosyl-tRNA synthetase, putative (Trypanosoma cruzi (strain CL Brener)) (UniProt Q4DSP6); test: Trypanosoma cruzi tyrosyl tRNA synthetase (TcYRS) _High Tyrosine SOP; format: functional; conditions: 30 µM; note: in the data most compounds retested in dose-response had high values
T4 sequence (whole entry): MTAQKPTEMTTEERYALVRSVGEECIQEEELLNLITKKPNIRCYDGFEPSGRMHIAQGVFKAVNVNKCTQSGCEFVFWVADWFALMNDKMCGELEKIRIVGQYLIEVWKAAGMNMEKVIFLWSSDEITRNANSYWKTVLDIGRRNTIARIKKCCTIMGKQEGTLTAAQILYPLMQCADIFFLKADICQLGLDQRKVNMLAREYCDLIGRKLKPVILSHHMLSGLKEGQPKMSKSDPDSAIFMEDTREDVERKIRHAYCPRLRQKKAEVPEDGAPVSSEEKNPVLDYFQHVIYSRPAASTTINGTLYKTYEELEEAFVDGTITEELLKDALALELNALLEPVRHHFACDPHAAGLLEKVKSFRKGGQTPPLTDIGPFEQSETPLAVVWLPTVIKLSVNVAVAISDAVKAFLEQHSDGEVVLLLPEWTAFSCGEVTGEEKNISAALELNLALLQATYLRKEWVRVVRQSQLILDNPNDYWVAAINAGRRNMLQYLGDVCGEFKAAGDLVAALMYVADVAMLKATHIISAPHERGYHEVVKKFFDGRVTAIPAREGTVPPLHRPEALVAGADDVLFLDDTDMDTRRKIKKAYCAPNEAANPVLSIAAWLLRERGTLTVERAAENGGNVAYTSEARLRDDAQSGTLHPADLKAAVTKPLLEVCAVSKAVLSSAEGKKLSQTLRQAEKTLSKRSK

[7] = target: T4, Tyrosyl-tRNA synthetase, putative (Trypanosoma cruzi (strain CL Brener)); test: Trypanosoma cruzi tyrosyl tRNA synthetase (TcYRS) SOP; format: functional; conditions: 30 µM
[8] = target: Chromo domain-containing protein 1 (Saccharomyces cerevisiae (strain ATCC 204508 / S288c) (Baker's yeast)) (UniProt P32657); test: ScCHD-1 Enzyme Inhibition Assay; format: functional; conditions: 30 µM; note: in the data most compounds retested in dose-response had high values
Chain of Chromo domain-containing protein 1 (Saccharomyces cerevisiae (strain ATCC 204508 / S288c) (Baker's yeast)) (P32657 whole entry, the tested form may be a part): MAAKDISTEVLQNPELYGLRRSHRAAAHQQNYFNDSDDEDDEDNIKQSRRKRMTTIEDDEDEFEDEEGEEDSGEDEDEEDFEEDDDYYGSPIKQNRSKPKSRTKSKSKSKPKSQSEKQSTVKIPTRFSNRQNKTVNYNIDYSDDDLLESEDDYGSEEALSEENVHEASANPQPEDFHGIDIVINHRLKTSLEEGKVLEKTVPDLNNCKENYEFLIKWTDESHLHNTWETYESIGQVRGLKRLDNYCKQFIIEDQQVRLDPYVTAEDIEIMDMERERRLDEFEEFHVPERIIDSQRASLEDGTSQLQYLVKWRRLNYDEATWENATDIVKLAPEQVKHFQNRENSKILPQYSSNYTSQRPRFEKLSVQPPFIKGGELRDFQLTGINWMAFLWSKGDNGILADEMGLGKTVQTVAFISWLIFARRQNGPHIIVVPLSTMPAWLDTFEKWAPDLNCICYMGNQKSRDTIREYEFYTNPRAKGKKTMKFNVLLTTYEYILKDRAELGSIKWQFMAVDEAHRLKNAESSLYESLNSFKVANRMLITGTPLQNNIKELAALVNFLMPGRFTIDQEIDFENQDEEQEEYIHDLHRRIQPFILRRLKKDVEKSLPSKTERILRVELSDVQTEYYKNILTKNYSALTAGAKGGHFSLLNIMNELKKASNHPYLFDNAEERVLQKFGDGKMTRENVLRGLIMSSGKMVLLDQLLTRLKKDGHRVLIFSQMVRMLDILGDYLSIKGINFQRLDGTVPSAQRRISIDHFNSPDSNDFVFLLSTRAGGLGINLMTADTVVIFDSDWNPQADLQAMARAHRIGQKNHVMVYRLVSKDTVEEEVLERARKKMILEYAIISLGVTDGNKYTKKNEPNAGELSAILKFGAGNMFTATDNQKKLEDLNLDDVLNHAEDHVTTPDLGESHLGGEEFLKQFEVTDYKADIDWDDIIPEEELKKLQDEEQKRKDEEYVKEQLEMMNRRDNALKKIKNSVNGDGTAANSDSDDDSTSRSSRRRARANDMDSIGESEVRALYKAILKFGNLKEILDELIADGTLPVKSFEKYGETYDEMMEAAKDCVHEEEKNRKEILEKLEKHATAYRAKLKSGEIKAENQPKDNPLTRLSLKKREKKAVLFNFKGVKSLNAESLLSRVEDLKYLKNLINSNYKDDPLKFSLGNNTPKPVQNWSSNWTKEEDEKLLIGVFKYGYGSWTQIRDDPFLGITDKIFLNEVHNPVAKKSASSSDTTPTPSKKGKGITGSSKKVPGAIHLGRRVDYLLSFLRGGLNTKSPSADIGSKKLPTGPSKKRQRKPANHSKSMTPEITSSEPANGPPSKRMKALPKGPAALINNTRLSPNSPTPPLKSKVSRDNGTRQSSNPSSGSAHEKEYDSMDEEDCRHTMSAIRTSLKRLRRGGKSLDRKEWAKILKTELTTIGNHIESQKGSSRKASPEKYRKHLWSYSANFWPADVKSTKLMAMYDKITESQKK

Chain of Protein translocase subunit SecA (Escherichia coli (strain K12)) (P10408 whole entry): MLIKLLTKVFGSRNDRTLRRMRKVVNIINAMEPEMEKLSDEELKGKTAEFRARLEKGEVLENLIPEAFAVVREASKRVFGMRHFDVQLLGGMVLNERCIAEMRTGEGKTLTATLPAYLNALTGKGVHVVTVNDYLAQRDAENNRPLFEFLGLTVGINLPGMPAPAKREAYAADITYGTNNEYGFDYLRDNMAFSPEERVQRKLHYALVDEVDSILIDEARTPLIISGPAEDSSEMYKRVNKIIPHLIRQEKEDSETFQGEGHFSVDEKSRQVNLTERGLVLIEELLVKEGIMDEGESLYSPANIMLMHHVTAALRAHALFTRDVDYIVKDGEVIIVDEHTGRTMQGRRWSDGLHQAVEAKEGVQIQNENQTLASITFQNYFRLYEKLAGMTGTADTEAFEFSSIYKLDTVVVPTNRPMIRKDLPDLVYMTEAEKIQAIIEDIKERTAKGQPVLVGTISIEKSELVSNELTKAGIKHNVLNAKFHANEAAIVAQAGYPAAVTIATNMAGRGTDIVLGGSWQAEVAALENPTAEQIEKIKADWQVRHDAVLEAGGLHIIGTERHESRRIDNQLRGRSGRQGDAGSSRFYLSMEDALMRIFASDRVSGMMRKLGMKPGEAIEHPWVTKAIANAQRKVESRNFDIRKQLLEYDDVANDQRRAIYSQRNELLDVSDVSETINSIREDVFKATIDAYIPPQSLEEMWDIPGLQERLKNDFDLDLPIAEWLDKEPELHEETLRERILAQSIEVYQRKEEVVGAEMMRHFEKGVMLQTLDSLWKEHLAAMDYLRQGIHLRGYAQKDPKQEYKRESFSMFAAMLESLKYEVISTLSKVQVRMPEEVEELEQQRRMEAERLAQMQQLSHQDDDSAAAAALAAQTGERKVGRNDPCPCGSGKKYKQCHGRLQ
Chain of Sialic acid-binding Ig-like lectin 9 (Homo sapiens) (Q9Y336 whole entry): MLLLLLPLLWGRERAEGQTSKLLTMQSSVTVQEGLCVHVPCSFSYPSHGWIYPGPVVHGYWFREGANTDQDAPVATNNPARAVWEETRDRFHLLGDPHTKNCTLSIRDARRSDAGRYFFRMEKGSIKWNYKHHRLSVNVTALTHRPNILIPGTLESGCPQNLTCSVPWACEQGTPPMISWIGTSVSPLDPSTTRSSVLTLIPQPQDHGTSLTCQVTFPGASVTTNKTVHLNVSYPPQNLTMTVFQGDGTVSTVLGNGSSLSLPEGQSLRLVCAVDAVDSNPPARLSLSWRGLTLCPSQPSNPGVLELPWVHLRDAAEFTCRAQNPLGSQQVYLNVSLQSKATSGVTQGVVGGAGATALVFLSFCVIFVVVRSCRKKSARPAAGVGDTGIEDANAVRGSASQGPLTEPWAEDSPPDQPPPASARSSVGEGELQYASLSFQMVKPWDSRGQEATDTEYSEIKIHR

| SMILES | Percent Effect [1] [%] | Percent Effect [2] [%] | Percent Effect [3] [%] | Percent Effect (Trypanosoma cruzi) [%] | Percent Effect [4] [%] | Percent Effect [5] [%] | Percent Effect (Homo sapiens) [%] | Percent Effect [6] [%] | Percent Effect [7] [%] | Percent Effect [8] [%] |
| --- | --- | --- | --- | --- | --- | --- | --- | --- | --- | --- |
| O=C(NCCCN1CCc2ccccc2C1)c1cccnc1O | -1.75 | 10.7 | 3.3 | -0.803 | 2.22 | 2.8 | 4.99 | 2.63 | 10.3 | -11.3 |
| COc1ncc(CN2CC[C@@](C)(O)[C@H](Oc3cccc(F)c3)C2)cn1 | -2.75 | 9.33 | -0.132 | -2.76 | -1.33 | 6.73 | 8.72 | 4.23 | 10 | -23.1 |
| Cc1cc(C)c(OCC(=O)NS(=O)(=O)c2c(C)noc2C)c(C)c1 | -3.67 | -2.56 | -14.2 | 5.54 | 1.23 | 1.11 | 7.01 | 1.44 | 10.8 | 1.12 |
| COCc1nc(C(=O)NS(=O)(=O)c2ccc(C)cc2C)cs1 | -3.05 | 0 | 4.98 | 1.97 | 4.1 | -6.23 | -17.6 | 2.39 | 1.21 | -0.274 |
| c1cnnc(N2CCCC(NCc3cn4ccccc4n3)C2)c1 (stereo not given) | 4.38 | 23.4 | -9.09 | -10.8 | -1.43 | 26.5 | 17 | 8.82 | 11.8 | -10.5 |
| CC1CCN(C(=O)c2cccc3ncccc23)CC1 | -2.07 | -5.33 | 1.04 | -1.21 | -1.33 | 3.48 | 19 | 4.74 | 7.69 | 1.83 |
| Cc1ccc2oc(C(=O)N3CCCC(n4nc(C)cc4C)C3)cc2n1 (stereo not given) | -4.01 | 10.3 | 6.58 | 0.845 | 1.23 | 4.01 | -2.91 | 4.31 | 13.2 | 3.09 |
| Cc1cccc(C(=O)N2C[C@@H](OCc3cccnc3)[C@H]3OCCC[C@@H]32)n1 | -3.43 | 11.7 | -6.23 | 4.77 | -4.45 | 21.6 | 5.3 | 8.95 | 7.69 | 112 |
| Cc1ccccc1CC(=O)N(C)C1CCN(c2ccccn2)CC1 | -6.18 | 10.7 | 3.6 | 5.22 | -1.33 | 15 | 6.38 | 5.79 | 12.8 | -17.5 |
| CCNC(=O)N1CCN(C(=O)c2cc(Cl)cc3cccnc23)CC1 | -1.06 | 0 | 3.31 | -1.03 | 3.28 | 7.93 | 6.48 | -0.478 | -1.21 | 2.64 |
| Cc1occc1C(=O)N1CCC2(CCC(C(=O)NCC3CC3)O2)CC1 (stereo not given) | -0.841 | 19.5 | 1.13 | -0.75 | 1.83 | 13 | 6.84 | 11.6 | 20 | -4.43 |
| CCc1nc(C2CCCN2CCc2ccccn2)no1 (stereo not given) | 0.816 | 20.5 | -18.3 | 5.35 | 1.23 | 18.7 | 23.6 | 10.1 | 20.5 | -7.66 |
